Test results as given in PubChem BioAssay AID588342 (National Center for Advancing Translational Sciences (NCATS), 2011).
The campaign covered roughly 360,000 compounds. About 25,000 (6.9%) were called active. Not shown: some 9% with an inconclusive outcome. Calls come from the whole dose curve; as a rule, active = well fitted inhibition curve with a large enough effect; inconclusive = small, poorly fitted or top-dose-only effect; inactive = flat fitted curve, though single readings scatter. Many of the other results were omitted from the sample, so actives are more common in it than they were.

Molecular target: Luciferin 4-monooxygenase (Photinus pyralis) (UniProt P08659)
Assay: qHTS profiling assay for firefly luciferase inhibitor/activator using purifed enzyme and Km concentrations of substrates (counterscreen for miR-21 project); note: nearly all actives have a fitted effect of over 55% in size;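 for activity change, negative = inhibition: plate controls were vehicle for no effect and reference inhibitor for full effect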
Conditions: purified FLuc, luminescence inhibition; series mostly up to 57.5 µM; activity change, negative = inhibition: at the top concentration
Description: MLPCN Grant: 1 R21 NS059478-01 (miR-21 grant) Assay Provider: NCGC NCGC Assay Overview: Firefly (Photinus pyralis) luciferase is one of the most commonly used transcriptional reporters for a number of reasons. It is considered one of the more dynamically responsive reporters -that is, responsive to changes in reporter transcription - as it requires no post-translational modifications and is enzymatically active directly after protein synthesis (Wood, 1998). Additionally, the half-life of the luciferase protein is short relative to other reporter-gene products (Wood, 1995). Whereas reporters with long half-lives potentially allow for increased signal due to accumulation of reporter-gene product, once accumulated in the cell, dynamic changes in reporter-gene expression may be difficult to detect(Fan and Wood, 2007; Almond et al., 2004). It has been shown that wild-type P. pyralis luciferase has a half-life of approximately […] hours in mammalian cells (Thompson et al., 1991). Firefly luciferase reporter-gene assays are also generally considered one of the most sensitive assay types (Wood, 1995; Wood, 1998). Although light produced in a bioluminescence reaction is of lower intensity than that produced during fluorescence emission, this is offset by little to no background light inherent to luminescent assays. Thus the luciferase reporter can be expressed at much lower levels than fluorescent proteins while still providing robust signal. # However, it was initially observed, in 1991, by Thompson et al., that compounds that resemble the substrates of firefly luciferase (FLuc) can act as competitive inhibitors of the enzyme, and that these compounds, upon interaction with luciferase in the cell, can actually stabilize the protein and increase its half-life. Accumulated intracellular FLuc protein can be measured as an increase in luminescence signal, upon addition of detection reagents (which contain high concentrations of FLuc substrates) commonly used in high-throughput screening. In cell-based reporter gene assays that use FLuc as the reporter gene to quantitate the potential influence of a given compound against the target biology, this apparent increase in luminescence can mistakenly be interpreted as identification of a compound that is active against the target of interest. This is the case for the miR-21 FLuc reporter gene assay used to identify inhibitors of the miR-21 pathway (PubChem AID 2289) - compounds of interest will inhibit miR-21 biogenesis/expression or activity, and are identified by causing an increase in luminescence, due to increased FLuc translation. However, FLuc inhibitory compounds that stabilize the FLuc protein will give an identical read-out, making it difficult to distinguish compounds that are active against the target from those active against FLuc. Previous profiling work to determine the prevalence of compounds that affect FLuc enzymatic activity (PubChem AID 411) identified that ~3% of the MLSMR library (then at ~72K) inhibited FLuc. […] Since the MLSMR had grown to ~350K compounds, and since it was expected that a significant percentage of compounds found active in the miR-21 FLuc assay would be FLuc inhibitors, the library was screened for activity against FLuc using a biochemical assay of purified FLuc and KM concentrations of FLuc substrates (D-luciferin and ATP).
NCGC Assay Protocol Summary: Reagents: 50mM Tris acetate, pH 7.5; 10mM Mg acetate; 10uM D-luciferin (Sigma #L9504); 10uM ATP; 0.01% Tween-20; 0.05% BSA; 10nM P. pyralis luciferase (Sigma #L9506) Control compounds used were two known firefly luciferase inhibitors (compounds (2) and (5) in Auld et al., 2010), and DMSO. […]

Chain of Luciferin 4-monooxygenase (Photinus pyralis) (P08659 whole entry, looked up): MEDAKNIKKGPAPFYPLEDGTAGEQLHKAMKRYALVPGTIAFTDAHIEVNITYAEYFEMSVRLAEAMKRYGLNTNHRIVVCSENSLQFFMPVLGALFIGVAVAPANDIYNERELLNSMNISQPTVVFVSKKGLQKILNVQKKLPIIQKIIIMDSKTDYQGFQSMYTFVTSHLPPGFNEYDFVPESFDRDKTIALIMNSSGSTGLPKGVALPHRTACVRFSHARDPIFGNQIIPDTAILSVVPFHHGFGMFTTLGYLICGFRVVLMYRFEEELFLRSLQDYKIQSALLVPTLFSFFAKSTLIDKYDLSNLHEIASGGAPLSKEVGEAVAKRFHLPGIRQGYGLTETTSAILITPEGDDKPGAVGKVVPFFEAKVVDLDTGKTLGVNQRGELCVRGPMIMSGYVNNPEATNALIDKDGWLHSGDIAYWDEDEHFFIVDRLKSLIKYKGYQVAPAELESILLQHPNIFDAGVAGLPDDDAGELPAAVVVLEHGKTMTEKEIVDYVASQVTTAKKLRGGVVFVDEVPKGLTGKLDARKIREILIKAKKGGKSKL

SMILES	activity change, negative = inhibition	Potency
CCCCn1c(=N)c(S(=O)(=O)c2ccccc2)cc2c(=O)n3cccc(C)c3nc21	2.9% (inactive)	–
COc1cc(OC)cc(C(=O)Nc2c(C(=O)Nc3ccc(F)cc3)oc3ccccc23)c1	–	2.69 µM (active)
Cc1ccsc1/C=N/Nc1ccc(Cl)nn1	-19.8% (inactive)	–
CCC(C)NC(=O)Cn1c(=O)n(-c2ccc(Cl)cc2)c(=O)c2c3c(sc21)CCCC3 (stereo unspecified)	1.6% (inactive)	–
O=C1N=C(N2CCOCC2)CS1	-0.301% (inactive)	–
O=C(Nc1ccccc1N1CCCC1)c1ccc2ccccc2c1	–	15.1 µM (active)
CC(=O)c1cccc(NC(=O)C2CCN(C(=O)c3ccccc3Cl)CC2)c1	2.84% (inactive)	–
Cc1cc(C(=O)OCC(=O)Nc2nnc(C(C)C)s2)c2ccccc2n1	3.05% (inactive)	–
CC(NCCc1ccc(S(N)(=O)=O)cc1)C(=O)NCc1ccccc1 (stereo unspecified)	2% (inactive)	–
Cc1cc(OCc2cc(C(=O)NCc3cc(C(C)C)no3)no2)cc(C)c1Cl	–	4.78 µM (active)
C(=N\Nc1ccc2ccccc2n1)/c1ccc2c(c1)OCO2	–	0.19 µM (active)
COc1ccc(C)cc1NC(=O)c1cc(-c2ccccc2)nc2c1cnn2C(C)C	1.45% (inactive)	–
Cc1ccc(-c2nnc(SCC(=O)NCc3ccccc3)nc2-c2ccc(C)cc2)cc1	-9.65% (inactive)	–
COc1cc(OC)c(N2CC(C(=O)Nc3cc(Cl)ccc3N3CCOCC3)CC2=O)cc1Cl (stereo unspecified)	-1.25% (inactive)	–
CC(C)C(=O)Nc1ccc2c(c1)oc1ccccc12	–	2.69 µM (active)
O=C1CN(C(=O)Nc2ccccc2C(F)(F)F)C(c2ccccc2)c2c(sc3c2CCCC3)N1 (stereo unspecified)	-7.07% (inactive)	–
C(=N/Nc1cc(N2CCOCC2)nc(N2CCOCC2)n1)/c1ccccc1	-3.51% (inactive)	–
CCOC(=O)c1ccc(NC2=CC(c3ccc(OCC)cc3)N(c3ccc(C(=O)OCC)cc3)C2=O)cc1 (stereo unspecified)	-7.59% (inactive)	–
COc1cc(OC)cc(C(=O)NCC(=O)N2CCCCCCC2)c1	1.74% (inactive)	–
O=C1CCC(C(=O)N2CCN(c3ccccc3Cl)CC2)CN1CC1CCCCC1 (stereo unspecified)	-1.63% (inactive)	–
CCOC(=O)c1c(S(=O)(=O)NCC(=O)Nc2ccc(Cl)c(C(F)(F)F)c2)c(C)n(C)c1C	-14.6% (inactive)	–
CC(C)C(=O)Nc1cccc(C(=O)Nc2ccc3c(c2)OCO3)c1	–	8.49 µM (active)

SMILES	activity change, negative = inhibition	Potency
CC(C)c1ccc(/C=C/C(=O)NNC(=O)c2cccnc2)cc1	–	12 µM (active)
Cc1ccc(OCC(=O)OCc2cc(=O)n3nc(C4CC4)sc3n2)cc1	-5.96% (inactive)	–
Cc1cc(Br)ccc1NC(=S)NC1CCCC1	-16.2% (inactive)	–
COc1cccc(N2CCN(S(=O)(=O)c3ccc4c(c3)CCCN4C(C)=O)CC2)c1	-5.49% (inactive)	–
CC1CCCCC12NC(=O)N(CC(=O)OCC(=O)NCc1ccc(F)cc1)C2=O (stereo unspecified)	-0.371% (inactive)	–
CCCN1CCN(CCCNC(=O)c2ccc3nc(Cc4ccccc4)oc3c2)CC1	2.28% (inactive)	–
Cc1nnc(SCC(=O)NCc2ccccc2Cl)c2nn(-c3ccccc3)c(C)c12	-15.3% (inactive)	–
O=C(Nc1ccc(C(F)(F)F)cc1)c1cccc(-n2cnnn2)c1	-11.7% (inactive)	–
CC(C)C(=O)Nc1ccc(C(=O)NNC(=O)c2cccs2)cc1	-12.4% (inactive)	–
Cc1ccc(NC(=O)Nc2ccc3oc(C)nc3c2)cc1	–	1.2 µM (active)
COc1ccc(CC(=O)N2CC(=O)Nc3ccc(Br)cc3C2c2ccc(F)cc2)cc1OC (stereo unspecified)	0.675% (inactive)	–
Cc1ccccc1Nc1nn2c(=O)c3ccc(C(=O)NCCc4ccc(Cl)cc4)cc3nc2s1	-8.59% (inactive)	–
O=C(CN1CCN(c2ccccc2O)CC1)NC(=O)NCc1ccccc1	12.3% (inactive)	–
CC(C)(C)c1ccc(C(=O)N2CCC(c3nc(-c4ccc(S(=O)(=O)N5CCCC5)cc4)no3)CC2)cc1	-17% (inactive)	–
Cc1ccccc1NC(=O)c1cc2c([nH]c1=O)CC(C)(C)CC2=O	-15.2% (inactive)	–
CC(C)NC(=O)NCCCCCCS(C)=O (stereo unspecified)	-2.89% (inactive)	–
O=S(=O)(Nc1cccc(-c2ccc(N3CCOCC3)nn2)c1)c1ccc(Cl)c(Cl)c1	–	5.36 µM (active)
COc1ccccc1C1=CC(=O)C[C@H](c2ccc(F)cc2)C1	9.97% (inactive)	–
CCN1CCN(CCCNC(=O)c2ccc3c(c2)sc2nc(-c4ccc(OC)cc4)cn23)CC1	-13.1% (inactive)	–
Cc1cc(NC(=O)c2ccc(-c3ccc(Cl)cc3)o2)cc(-c2nc3ncccc3o2)c1O	3.37% (inactive)	–
COc1cccc2sc(Nc3nc(C)c(C(C)=O)s3)nc12	–	6.75 µM (active)
CN(CC(=O)NCc1ccc2c(c1)OCO2)CC(=O)Nc1ccc(F)c(F)c1F	6.28% (inactive)	–

SMILES	activity change, negative = inhibition	Potency
Cn1c(=O)c2c(nc(NCCc3ccccc3)n2Cc2ccccc2Br)n(C)c1=O	-7.21% (inactive)	–
O=C(CCNS(=O)(=O)c1ccccc1)NCCSc1ccc(Br)cc1	-0.614% (inactive)	–
N#Cc1ccc(C2N=C(c3ccccc3)NO2)cc1 (stereo unspecified)	–	10.7 µM (active)
O=S(=O)(c1ccc(Sc2nnc3ccccn23)nc1)N1CCOCC1	1.11% (inactive)	–
CSc1nnc(NC(=O)c2nc(S(=O)(=O)Cc3ccc(C)cc3)ncc2Cl)s1	3.37% (inactive)	–
Cc1onc(-c2ccc(F)cc2F)c1C(=O)Nc1cccc(C(F)(F)F)c1	-0.0598% (inactive)	–
COc1ccc(N2CCN(Cc3nc4c(c(=O)[nH]c(=O)n4C)n3Cc3ccc(Cl)cc3)CC2)cc1	-1.19% (inactive)	–
Cc1ccnc(NS(=O)(=O)c2ccc(NC(=O)c3ccc(S(=O)(=O)N(C)C)cc3)cc2)n1	-7.16% (inactive)	–
CC1CCCCN1S(=O)(=O)c1ccc(S(=O)(=O)N(CC(=O)Nc2ccccc2)Cc2cccs2)cc1 (stereo unspecified)	1.69% (inactive)	–
O=C(Cc1cccs1)N1CCCC(c2nc(-c3ccc(S(=O)(=O)N4CCCC4)cc3)no2)C1 (stereo unspecified)	-0.16% (inactive)	–
CCCCCn1c(CCCNC(=O)c2ccccc2OC)nc2ccccc21	4.7% (inactive)	–
O=C(CCOc1ccccc1)N(Cc1cccnc1)c1nc2ccc(Cl)cc2s1	-5.41% (inactive)	–
Cc1cccc(N2CCN(C(=O)c3ccc(Nc4nc5ccccc5n5nnnc45)cc3)CC2)c1C	-9.44% (inactive)	–
O=C(O)c1ccccc1N=N/C(=N/Nc1cc(S(=O)(=O)O)ccc1O)c1ccccc1	–	16.9 µM (active)
CCc1nnc(NC(=O)c2cc(S(=O)(=O)N3CCCCC3)ccc2C)s1	3.35% (inactive)	–
O=C(CCn1c(=O)c2ccccc2n(Cc2ccc(Cl)cc2)c1=O)NCc1ccc2c(c1)OCO2	-1.28% (inactive)	–
COCCN(CCOC)c1nc(N)c2c(N)nc3c(c2c1C#N)CC(=O)N3Cc1ccc(Cl)cc1	3.37% (inactive)	–
CC(C)Sc1ncnc2c1cnn2-c1ccccc1	–	1.51 µM (active)
O=C(CSc1ccc(-c2ccco2)nn1)NCc1ccc2c(c1)OCO2	-18% (inactive)	–
COc1cc(NC(=O)c2nc3ccccc3nc2C)cc(OC)c1OC	-14% (inactive)	–
Cc1cc(SCc2c(F)cccc2Cl)nc(=O)[nH]1	1.07% (inactive)	–
O=C(Nc1ncccc1O)c1ccc(S(=O)(=O)N2CCCC2)cc1	-1.32% (inactive)	–
